Screens: PubChem BioAssay, University of Kansas High Throughput Screening Laboratory
The sample as a whole holds a higher share of hits than the screen did.
mHTT-CaM PPI inh: mHTT-calmodulin interaction abrogation; inhibition, % at 15 µM; 3.6% of 190,000 active; AlphaScreen His-mHTT/GST-CaM binding, luminescence; AID 1671202; P42858
Target sequence (P42858 whole entry, looked up, change not shown): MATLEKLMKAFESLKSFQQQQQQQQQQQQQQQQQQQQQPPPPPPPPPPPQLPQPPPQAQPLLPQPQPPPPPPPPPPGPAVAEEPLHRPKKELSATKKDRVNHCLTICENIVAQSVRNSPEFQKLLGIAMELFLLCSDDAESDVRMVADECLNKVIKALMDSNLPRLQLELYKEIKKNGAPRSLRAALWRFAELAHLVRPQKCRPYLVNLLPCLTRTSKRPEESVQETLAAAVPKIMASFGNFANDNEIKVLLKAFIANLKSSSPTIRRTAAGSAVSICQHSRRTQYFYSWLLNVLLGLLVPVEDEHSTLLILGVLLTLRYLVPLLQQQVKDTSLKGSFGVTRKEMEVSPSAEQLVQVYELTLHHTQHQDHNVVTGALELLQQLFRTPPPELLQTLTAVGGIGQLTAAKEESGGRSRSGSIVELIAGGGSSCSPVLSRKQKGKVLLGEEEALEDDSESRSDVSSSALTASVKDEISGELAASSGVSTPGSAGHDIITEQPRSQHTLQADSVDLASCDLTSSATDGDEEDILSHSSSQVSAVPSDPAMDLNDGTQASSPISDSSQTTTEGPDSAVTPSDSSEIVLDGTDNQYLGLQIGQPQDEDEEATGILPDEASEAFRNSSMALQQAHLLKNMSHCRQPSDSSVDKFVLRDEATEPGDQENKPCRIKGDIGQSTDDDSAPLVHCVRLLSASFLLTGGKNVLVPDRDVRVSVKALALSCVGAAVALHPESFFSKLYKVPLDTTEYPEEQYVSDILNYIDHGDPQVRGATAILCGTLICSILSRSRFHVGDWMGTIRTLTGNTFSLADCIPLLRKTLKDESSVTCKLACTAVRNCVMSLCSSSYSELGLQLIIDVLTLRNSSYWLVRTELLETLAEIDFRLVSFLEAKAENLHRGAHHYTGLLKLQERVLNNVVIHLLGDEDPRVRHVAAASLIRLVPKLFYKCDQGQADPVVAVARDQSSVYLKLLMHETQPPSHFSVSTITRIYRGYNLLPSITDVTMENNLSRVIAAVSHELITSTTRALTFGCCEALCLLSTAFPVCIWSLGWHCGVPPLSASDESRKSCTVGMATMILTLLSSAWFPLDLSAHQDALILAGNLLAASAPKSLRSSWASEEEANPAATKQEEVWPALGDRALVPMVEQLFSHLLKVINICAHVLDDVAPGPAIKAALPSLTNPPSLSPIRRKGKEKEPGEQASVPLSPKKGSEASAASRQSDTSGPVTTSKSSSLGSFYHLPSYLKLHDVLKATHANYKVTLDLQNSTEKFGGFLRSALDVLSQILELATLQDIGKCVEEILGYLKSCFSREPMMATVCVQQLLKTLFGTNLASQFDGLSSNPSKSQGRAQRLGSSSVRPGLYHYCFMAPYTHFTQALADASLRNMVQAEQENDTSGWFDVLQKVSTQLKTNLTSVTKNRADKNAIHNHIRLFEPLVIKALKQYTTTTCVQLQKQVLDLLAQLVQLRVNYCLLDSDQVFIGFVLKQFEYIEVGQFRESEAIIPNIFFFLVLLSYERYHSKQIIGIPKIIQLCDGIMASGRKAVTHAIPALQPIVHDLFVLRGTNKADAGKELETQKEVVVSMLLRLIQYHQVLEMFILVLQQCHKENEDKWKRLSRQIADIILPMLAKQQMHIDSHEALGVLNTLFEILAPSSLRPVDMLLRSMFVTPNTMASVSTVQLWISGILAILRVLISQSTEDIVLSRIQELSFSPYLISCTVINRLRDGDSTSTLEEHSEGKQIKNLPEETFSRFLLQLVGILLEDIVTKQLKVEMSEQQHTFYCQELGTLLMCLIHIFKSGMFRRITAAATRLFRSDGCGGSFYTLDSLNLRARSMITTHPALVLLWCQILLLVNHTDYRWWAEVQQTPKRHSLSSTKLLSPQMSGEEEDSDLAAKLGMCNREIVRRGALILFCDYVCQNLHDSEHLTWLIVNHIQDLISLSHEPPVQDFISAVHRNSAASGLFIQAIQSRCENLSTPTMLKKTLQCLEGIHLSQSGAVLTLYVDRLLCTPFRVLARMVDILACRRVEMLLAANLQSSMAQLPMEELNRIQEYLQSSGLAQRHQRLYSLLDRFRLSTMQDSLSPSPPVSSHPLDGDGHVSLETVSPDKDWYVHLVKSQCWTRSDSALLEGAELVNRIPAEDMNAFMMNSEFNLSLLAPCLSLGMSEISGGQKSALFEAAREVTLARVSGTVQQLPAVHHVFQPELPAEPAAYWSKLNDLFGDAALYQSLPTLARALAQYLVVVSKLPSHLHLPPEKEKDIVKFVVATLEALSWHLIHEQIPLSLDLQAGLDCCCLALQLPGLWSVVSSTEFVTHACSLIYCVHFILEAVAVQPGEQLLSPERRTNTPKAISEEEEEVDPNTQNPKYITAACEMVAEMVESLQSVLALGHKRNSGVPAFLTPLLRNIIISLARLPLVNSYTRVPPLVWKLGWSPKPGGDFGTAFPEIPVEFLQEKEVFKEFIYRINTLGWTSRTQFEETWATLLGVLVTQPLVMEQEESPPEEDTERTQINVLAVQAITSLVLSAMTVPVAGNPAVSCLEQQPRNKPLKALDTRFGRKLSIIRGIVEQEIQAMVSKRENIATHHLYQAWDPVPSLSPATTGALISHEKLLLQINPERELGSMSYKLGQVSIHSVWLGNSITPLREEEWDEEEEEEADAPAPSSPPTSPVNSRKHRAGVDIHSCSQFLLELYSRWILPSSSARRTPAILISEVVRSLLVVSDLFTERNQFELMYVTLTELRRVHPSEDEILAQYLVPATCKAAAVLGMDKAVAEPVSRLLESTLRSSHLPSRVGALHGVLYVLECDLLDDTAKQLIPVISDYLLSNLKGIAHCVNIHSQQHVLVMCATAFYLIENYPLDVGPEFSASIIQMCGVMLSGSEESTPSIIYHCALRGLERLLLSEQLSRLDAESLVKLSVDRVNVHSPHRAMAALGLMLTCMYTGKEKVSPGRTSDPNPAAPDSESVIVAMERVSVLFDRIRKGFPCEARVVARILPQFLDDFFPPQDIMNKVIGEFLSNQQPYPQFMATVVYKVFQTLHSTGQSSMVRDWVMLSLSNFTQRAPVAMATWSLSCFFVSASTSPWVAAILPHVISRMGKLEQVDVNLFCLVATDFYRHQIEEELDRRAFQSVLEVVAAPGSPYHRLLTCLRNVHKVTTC
Pf apPOL block: Pf-apPOL DNA polymerase inhibition; Recombinant Pf-apPOL, molecular beacon fluorescence, 1.5 h; inhibition, % at 10 µM; 0.25% of 210,000 active
Hits are given with their value; – = inactive; · = no result shown. Rule as the data show it: active = inhibition above about 50%; inactive = the rest.

SMILES	mHTT-CaM PPI inh	Pf apPOL block
Cc1cccc(N2CCN(C(=O)C3CCCN(c4cc(=O)n(C)c(=O)n4C)C3)CC2)c1C (centres undefined)	51	–
COc1ccc2nsnc2c1	·	–
CCCS(=O)(=O)N1CCC(n2c(-c3ccoc3)nc3cccnc32)C1 (centres undefined)	–	–
COc1cc2nc(SCc3nc4ccccc4n3C)[nH]c2cc1OC	–	·
Clc1ccc(C2Oc3ccccc3C3=C2C(c2cccs2)n2ncnc2N3)cc1 (centres undefined)	56	–
Cc1cccc(-c2nccc(C3CCCN(C(=O)C(C)(C)C)C3)n2)c1 (centres undefined)	–	–
O=C1N=C(N2CCOCC2)S/C1=C/c1cccc(F)c1	–	–
O=C(O)CCN1C(=O)C(=Cc2ccc([N+](=O)[O-])o2)SC1=S	–	50.5
Cc1ccc(NC(=O)C2CCN(c3cc(=O)n(C)c(=O)n3C)CC2)cc1C	–	–
O=C(Nc1c2c(nn1-c1ccccc1)CSC2)c1cccs1	–	–
CC(C)CN(CC(C)C)S(=O)(=O)c1ccc(C(=O)Nc2nc(-c3ccccn3)cs2)cc1	52	–
COc1cc(C=C2SC(=S)N(c3ccc4c(c3)OCO4)C2=O)cc(OC)c1OC	–	–
COc1ccccc1CNS(=O)(=O)c1ccc(F)c(C(=O)Nc2ccc(C)c(Cl)c2)c1	70	–
O=C(NCC1CCCO1)c1cc2n(n1)C(C(F)(F)F)CC(c1ccco1)N2 (centres undefined)	–	–
Cc1ccc(-c2ncc(C(=O)N3CCCC3)c(N3CCCCC3)n2)cc1	–	–
N#Cc1cccc(C(=O)NC2CCN(c3ccc(F)cc3)C2=O)c1 (centres undefined)	–	–
O=C(CSc1nnc2c3ccccc3n(Cc3ccccc3)c2n1)Nc1nccs1	–	–
CC1(C(=O)NCc2ccc(F)cc2)CCCN(S(=O)(=O)c2ccccc2Cl)C1 (centres undefined)	–	–
COc1ccc(/C=C2\CCC3=C2OC(N)=C(C#N)C3c2ccc(OC)cc2)cc1 (centres undefined)	63	–
COc1ccc(Nc2nc(C(=O)Nc3ccc4c(c3)OCCO4)cs2)c(OC)c1	53	–
O=C(CN(c1cc(C(F)(F)F)ccc1Cl)S(=O)(=O)c1ccccc1)Nc1ccccc1	99.0	–
CCCC1=NN(c2nc3ccccc3s2)C(=O)/C1=C/N(C)C	–	–
COc1ccc(C(=O)N2CCCC(c3ccnc(Nc4cccc(F)c4)n3)C2)cc1 (centres undefined)	64	–
CN(c1ccc(Cl)cc1)c1cc2c(c3c1ccn3C)C1CCC2O1 (centres undefined)	100	–
COc1ccc(-c2csc(Nc3cc(C)ccn3)n2)cc1OC	–	–
SMILES	mHTT-CaM PPI inh	Pf apPOL block
COc1cc(C2c3sc(=O)[nH]c3SC3C4CCC(C4)C23)ccc1O (centres undefined)	57	–
CC(=O)c1ccc(NC(=O)c2ccc3nc(-c4ccco4)c(-c4ccco4)nc3c2)cc1	100	–
COc1ccc(CNC(=O)Cc2ccccc2)cc1OC	–	–
NNc1ncnc2sc3c(c12)CCC3	100	–
CC(C)NC(=O)N1CCCC(c2cccc(C(=O)NCc3ccncc3)c2)C1 (centres undefined)	–	–
COc1ccc(-c2csc(=Nc3ccccc3)n2CCO)cc1	–	–
CCOc1cc(C2c3sc(=O)[nH]c3SC3C4CCC(C4)C23)ccc1O (centres undefined)	100	–
Cc1ccc(/C=C2\N=C(c3cccc(F)c3)OC2=O)cc1	–	63.3
CC(O)(CNS(=O)(=O)Cc1ccccc1)c1ccco1 (centres undefined)	–	–
Cn1cc(C(=O)NCCc2c[nH]c3ccccc23)c2nn(-c3ccccc3)c(=O)c-2c1	–	–
CC(C)Cn1c(C2CCN(S(=O)(=O)c3cc(F)cc(F)c3)C2)nc2ccncc21 (centres undefined)	–	–
O=C(CN1CCC2(CC1)N=C(c1cccc(Cl)c1)C(=O)N2)Nc1cccc(Cl)c1	–	–
CCC(C)(C)C(=O)Nc1cc(C)on1	–	·
CCCCN(CC)S(=O)(=O)c1ccc(C(=O)Nc2nnc(C3CC3)o2)cc1	–	–
Oc1ccc2ccccc2c1Sc1c(O)ccc2ccccc12	59	·
CCn1cnc2ccc(-c3noc(COc4ccc(F)cc4)n3)cc21	–	–
O=C(NNC(=S)NC1CCCCC1)c1[nH]ncc1[N+](=O)[O-]	61.0	·
O=C1CN(S(=O)(=O)c2ccc3[nH]c4c(c3c2)CCCC4)c2ccccc2N1	73.6	–
COc1ccc(NS(=O)(=O)c2cccc(C(=O)Nc3cccc(C(=O)O)c3)c2)cc1	–	–
Cc1cccc(COC[C@H](CC(C)C)N2CCN(C(=O)c3ccc(C(C)(C)C)cc3)CCC2=O)c1	–	–
O=S(=O)(C1CC1)N1CCC(Oc2cc(N3CCOCC3)ncn2)C1 (centres undefined)	–	–
O=C(c1ccc2c(c1)OCO2)N1CCc2c(nc3cc(-c4ccccc4)[nH]n3c2=O)C1	–	–
Cc1cc(C)cc(OCCNC(=O)COc2ccc3c(c2)OCO3)c1	–	–
CC(C)(C)Cc1nnc(C2CCCN(C(=O)NCc3ccc(Cl)cc3)C2)o1 (centres undefined)	–	–
NC(=NOC(=O)c1cccc(C(F)(F)F)n1)c1cccc(C(F)(F)F)c1	·	–
SMILES	mHTT-CaM PPI inh	Pf apPOL block
CC1CCN(C(=O)c2cc3c(s2)CCC(C(=O)NCCCn2cccn2)C3)CC1 (centres undefined)	–	–
CCONC(=O)c1cc(-c2ccc(Cl)cc2)n(-c2cccc(F)c2)c1C	–	–
Cc1cc(C2C3=C(CC(C)(C)CC3=O)N=C3c4ccccc4C(=O)C32)cc(C)c1O (centres undefined)	–	–
CCC(=O)N1CCN(c2nc3c(s2)CC(C(=O)NCc2ccc(Cl)cc2)CC3)CC1 (centres undefined)	–	–
O=C(Nc1cc(Cl)ccc1Cl)c1cccc(S(=O)(=O)N2CCCCC2)c1	–	–
CCNC(=O)c1cncc(-c2c(C)cccc2C)c1	–	–
Cc1ccc(N(C(=O)Cc2ccccc2)C2C=CS(=O)(=O)C2)cc1Cl (centres undefined)	–	–
CC1CN(C(=O)NC2CCCC2)CC1c1nc(-c2ccncc2)no1 (centres undefined)	–	–
COc1ccc(C(CCN2CCOCC2)c2c(O)cc(OC)cc2OC)cc1 (centres undefined)	–	–
O=C(c1ccc(F)cc1)N1CCc2nc(N3CCCC3)nc(N3CCCC3)c2C1	55.9	–
C[C@H]1C(c2cccc(Cl)c2)=NN(c2ccccc2)[C@@H]1CO	–	–
O=C(C1CCCC1)N1CCN(c2nc(CN3CCCCCC3)cs2)CC1	–	–
O=S(=O)(c1ccc2[nH]c3c(c2c1)CCCC3)N1CCCc2ccccc21	76.7	–
O=C(Nc1cccc(Cl)c1)c1cc([N+](=O)[O-])ccc1NCCO	94	–
CCCNC(=O)c1ccc(-c2nc3ccccc3n(CC(C)C)c2=O)cc1	–	–
O=C(c1cccc2c1NC(c1ccc(Cl)cc1Cl)C1CC=CC21)N1CCCC1 (centres undefined)	–	–
CCN1CCN(CC(=O)N2N=C(c3ccc(F)cc3)CC2c2cccn2C)CC1 (centres undefined)	98.4	–
COc1ccc(Br)cc1C1=N/C(=C/c2ccc([N+](=O)[O-])cc2)C(=O)O1	–	–
O=C(NCc1ccc(F)c(Cl)c1)c1ccc2ncnc(N3CCCC3)c2c1	–	–
